Screening data from PubChem.
dFosB activator: activators of mouse delta FosB homodimer | P13346 | purified delta FosB, TAMRA-CDK5 oligo fluorescence polarization; percent of positive-control signal above neutral wells | activation, % at 25 µM | 340,000 compounds, 0.99% hits | AID 493131;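 active = mean activation above about 17%, with every replicate also reaching it, limit read from the data, passing the limit was not always enough; inconclusive = only one of the two conditions met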
Target sequence (P13346 whole entry, looked up): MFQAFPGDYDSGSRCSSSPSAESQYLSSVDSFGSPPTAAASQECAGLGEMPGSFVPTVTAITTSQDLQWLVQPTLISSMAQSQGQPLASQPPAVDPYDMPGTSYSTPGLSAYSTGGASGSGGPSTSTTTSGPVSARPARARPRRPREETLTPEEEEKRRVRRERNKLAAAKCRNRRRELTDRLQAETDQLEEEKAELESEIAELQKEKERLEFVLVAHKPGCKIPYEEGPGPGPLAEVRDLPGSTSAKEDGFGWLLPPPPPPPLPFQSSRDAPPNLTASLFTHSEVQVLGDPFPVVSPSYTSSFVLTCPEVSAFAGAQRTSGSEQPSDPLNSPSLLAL
CR mimetic SO: lowers age-related superoxide in aged yeast cells | S. cerevisiae aged cells, superoxide DHE fluorescence; stronger effect = lower value | superoxide response (% of plate mean), % at 10 µM | 330,000 compounds, 0.18% hits;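 active = superoxide response under a set limit, about three screen SD below normal, cut at about 65% in these data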;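 note: yeast aged for seven days with compound at 30 °C before DHE staining; 100% = average MFI of all compound-treated wells on the plate with controls excluded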
NALP1 inh: blocks the NALP1 inflammasome reconstituted in yeast. S. cerevisiae NALP1/ASC/caspase-1 growth, X-gal OD620, 72 h. inhibition, % at 10 µM. 280,000 compounds, 0.61% hits. AID 2071; in the data active = inhibition mostly above about 24%, no sharp cut-off; inactive = mostly below about 32%
GRIN3A LBD mod: modulators (binders) of human NR3A ligand-binding domain. NR3A LBD differential scanning fluorimetry, Tm shift; 0% = protein alone, 100% = glycine-bound protein. Tm shift relative to glycine control, % at 25 µM. 340,000 compounds, 2.5% hits. AID 1259313;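 active = melting temperature shift of at least 10% of the positive control shift, at one fixed dose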
UBC13 inh: human UBC13 polyubiquitination inhibition. P61088. UBC13 polyubiquitin chain formation, TR-FRET. inhibition, % at 20 µM. 330,000 compounds, 0.47% hits. AID 485273; in the data active = inhibition above about 45%, passing the limit was not always enough; inconclusive = no clear call, values can overlap the other calls
Target sequence (P61088 whole entry, looked up): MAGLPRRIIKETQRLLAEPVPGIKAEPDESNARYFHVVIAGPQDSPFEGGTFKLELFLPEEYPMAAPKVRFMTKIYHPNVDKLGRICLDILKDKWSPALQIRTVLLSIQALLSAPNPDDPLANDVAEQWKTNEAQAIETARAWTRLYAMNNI
* marks the source's active call; other numbers are inactive results; ? = inconclusive; · = not tested or not shown. Only some compounds are listed: those with a hit (about 4.3% of all), similar ones and a draw of the others.

SMILES	dFosB activator	CR mimetic SO	NALP1 inh	GRIN3A LBD mod	UBC13 inh
COc1ccc(-c2sc3ccccc3c2/C=C/c2ccncc2)cc1	1	94	·	1	5
Nc1nc(N)nc(-c2ccccc2O)n1	7	100	-2	0	14
COc1ccc(-n2nnnc2-c2cccnc2)cc1	-8	93	6	15*	-3
CS(=O)(=O)Nc1ccc(C2=NN(S(C)(=O)=O)C(c3ccccc3)C2)cc1 (stereo unspecified)	-2	98	31	-3	-5
COc1ccc(OC)c(NC(=O)C(CC(C)C)NC(=O)C2CCCCC2)c1 (stereo unspecified)	-11	99	·	1	16
O=C(CCC(=O)OCC(=O)c1ccc([N+](=O)[O-])cc1)Nc1ccccc1Cl	-2	99	9	0	-18
O=c1oc2cc(O)ccc2cc1-c1nc2c(s1)CCc1ccccc1-2	-9	101	28	565*	·
O=C(Cc1nc2ccccc2s1)c1ccc(O)cc1O	·	121	9	·	-8
NS(=O)(=O)c1ccc(Nc2nc(-c3cccc([N+](=O)[O-])c3)cs2)cc1	-3	92	6	17*	8
CC1CCc2c(sc(Nc3nc4c(F)cccc4s3)c2C(N)=O)C1 (stereo unspecified)	-11	108	35	12*	-4
COCCN1Cc2cccc(C(=O)Nc3cc(OC)ccc3OC)c2C1=O	-1	99	28*	3	-8
Cc1c(C(=O)Nc2ccc(F)c(F)c2)oc2ccc(S(=O)(=O)N3CCCCC3)cc12	-22	101	-5	31*	2
CC(CC(=O)N1CCN(c2ccccc2)CC1)S(=O)(=O)c1ccc2c(c1)NC(=O)CO2 (stereo unspecified)	-8	89	-2	0	-3
COc1ccc(CCN2CC(C(=O)OCC(=O)NC(C)c3cccc(Cl)c3)CC2=O)cc1OC (stereo unspecified)	-7	81	·	0	-5
Cc1ccc(S(=O)(=O)NC(=O)COc2ccc([N+](=O)[O-])cc2)cc1	-7	115	-4	17*	4
O=C(N/N=C\c1c[nH]c2ccccc12)c1ccc(O)cc1	-4	102	9	41*	3
COc1ccccc1C1NC(=O)CS1 (stereo unspecified)	-1	101	9	14*	-3
O=C(CN1CCN(c2ccccc2)CC1)Nc1cccc([N+](=O)[O-])c1	-10	109	3	2	1
COc1ccc(CCN2C(=O)C=CC2=O)cc1OC	5	·	·	20*	·
Cc1ccc(-c2nnc(Nc3cccc(O)c3)c3ccccc23)cc1S(=O)(=O)NCCO	-7	97	-3	-1	-6
COP(=O)(OC)C(Nc1ccc(C)cc1)c1ccc([N+](=O)[O-])cc1 (stereo unspecified)	3	111	17	15*	0
O=C(/C=C/c1ccc(Br)cc1)c1ccc(NC(=O)c2ccco2)cc1	13	115	·	24*	1
CCOc1ccc(N2C(=O)Nc3ccc(Br)cc3C2(O)C(=O)NCCCN(C)C)cc1 (stereo unspecified)	-1	110	6	12*	4
COc1ccc(NC(=O)CCNS(=O)(=O)c2cc(Br)cnc2N)c(OC)c1	-8	101	-4	-1	2
N#Cc1c(SCC(=O)Nc2nc3ccc(Br)cc3s2)sc2c(O)cc(=O)[nH]c12	-15	99	12	18*	-5
SMILES	dFosB activator	CR mimetic SO	NALP1 inh	GRIN3A LBD mod	UBC13 inh
O=C(Cn1nc(Cc2ccncc2)c2ccccc2c1=O)Nc1cccnc1Cl	-1	108	·	0	9
C=CCNC(=S)NNC(=O)CSc1nc2ccccc2s1	-1	121	19	2	-1
Fc1cccc(C2NN=C(c3ccccc3)S2)c1 (stereo unspecified)	-5	83	33	34*	6
COc1ccc(S(=O)(=O)Nc2cccc(F)c2)cc1C	5	90	-1	0	-1
Cn1c(N)c(C(=O)CSc2nnc(-c3ccccc3F)n2C2CC2)c(=O)n(C)c1=O	-5	89	34*	-1	5
Cc1ccc(O)c(Nc2c3ccccc3nc3ccccc23)c1	35*	96	27	-1	-54
O=C(C1CCCC1)N1CCN(S(=O)(=O)c2ccc(F)c(F)c2F)CC1	-3	96	20	0	-6
O=c1/c(=C\c2ccc(O)cc2)sc2n1C(c1ccccc1)C(c1ccccc1)=NN=2 (stereo unspecified)	-5	94	12	15*	-37
O=C(c1ccccc1Cc1ccccc1)N1CCN(S(=O)(=O)c2ccccc2[N+](=O)[O-])CC1	2	74	·	3	0
Cc1ccc(NS(=O)(=O)c2cc(NC(=O)c3ccc4c(c3)NC(=O)CS4)ccc2Cl)c(C)c1	4	101	15	16*	-1
O=C(N/N=C/C(Br)=C\c1ccccc1)c1ccc2nc[nH]c2c1	9	98	13	15*	-3
CN(C)CCOc1ccc(C(C)(C)c2ccccc2)cc1	-7	86	15	-1	-5
O=C(Nc1ccccc1CC[N+](=O)[O-])N1CCN(c2ccccc2)CC1	-8	100	-4	-1	5
N#Cc1cccc(NC(=O)CC2CCCCC2)c1	3	89	0	12*	8
CCOC(=O)Cc1cc(-c2ccccc2)nc2ccc3ccccc3c12	-6	99	17	-13	12
CC1CCCCN1C(=O)c1ccc(CS(=O)(=O)Cc2ccccc2)cc1 (stereo unspecified)	5	95	3	0	0
COc1cc2cncc(Cc3ccc(Cl)cc3)c2cc1OC	-9	114	·	1	19
CC(=O)Nc1cccc(OCc2cccc([N+](=O)[O-])c2)c1	8	·	·	17*	·
CSCCC(NC(=O)c1ccccc1)C(=O)Nc1ccc(C)cc1 (stereo unspecified)	-13	81	0	3	3
Cn1c(=O)c(NCCc2ccccc2)c2c3c(cccc31)C(=O)c1ccccc1-2	-7	106	-3	43*	-191
CCNC(=O)c1ccc(CSc2nc3ccccc3s2)cc1	-14	101	10	33*	-9
COc1ccc2cc3cc(C(=O)NCCN4CCN(c5ccccc5F)CC4)oc3nc2c1	-12	97	-4	-8	13
CN(C)c1ccnc(Oc2ccc(Cl)cc2)c1C#N	-3	92	16*	2	9
O=C(/C(=N/N=C/c1ccc(O)c(O)c1)c1ccccc1)c1ccccc1	-5	113	24	21*	-27
Cc1ccc(C(=O)Nc2nc(-c3ccccn3)cs2)o1	-6	89	2	8	-24
Cc1sc2ncnc(NCC(O)c3ccc([N+](=O)[O-])cc3)c2c1C (stereo unspecified)	-9	104	-4	-4	13
